From PubChem BioAssay (Tox21)
Results filed as inconclusive are left out. The source made the active and inactive calls. Unless noted, calls follow the shape of the dose curve; as a rule, active = well fitted cell-killing curve with a large enough effect in the repeat runs; inconclusive = weak or mixed curves; inactive = no such curve, though single readings can be large or run the other way.

Molecular target: Peroxisome proliferator-activated receptor delta (Homo sapiens) (UniProt Q03181)
Assay: qHTS assay to identify small molecule agonists of the peroxisome proliferator-activated receptor delta (PPARd) signaling pathway (AID 743212; calls by dose curve;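 also: HEK293H cells with PPARd UAS beta-lactamase reporter GeneBLAzer system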)
Conditions: HEK293H PPARd-UAS-bla, beta-lactamase FRET ratio, 17 h; series mostly up to 62.6 µM; activation: at the top concentration
How it was run: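 Beta-lactamase reporter read by fluorescence (LiveBLAzer B/G FRET, 2 h, room temperature). Test agents, in DMSO, incubated at 37 C with PPARd-bla HEK293H cells.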
% is scaled to controls: 0 for no effect and ±100 for the full control effect.

Sequence of Peroxisome proliferator-activated receptor delta (Homo sapiens) (Q03181 whole entry, looked up): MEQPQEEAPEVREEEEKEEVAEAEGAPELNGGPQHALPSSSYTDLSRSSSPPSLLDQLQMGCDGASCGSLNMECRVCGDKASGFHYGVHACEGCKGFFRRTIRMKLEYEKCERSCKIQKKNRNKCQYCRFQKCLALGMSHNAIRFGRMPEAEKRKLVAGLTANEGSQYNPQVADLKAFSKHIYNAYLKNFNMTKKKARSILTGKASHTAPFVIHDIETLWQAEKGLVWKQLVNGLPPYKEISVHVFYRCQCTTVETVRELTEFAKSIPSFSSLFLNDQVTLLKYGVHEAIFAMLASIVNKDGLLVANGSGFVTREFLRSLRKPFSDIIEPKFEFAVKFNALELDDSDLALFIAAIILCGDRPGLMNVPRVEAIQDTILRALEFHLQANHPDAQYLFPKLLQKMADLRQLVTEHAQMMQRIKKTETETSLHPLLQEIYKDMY

Row | Structure (SMILES) | activation
1 | CC(CN1CC(=O)NC(=O)C1)N1CC(=O)NC(=O)C1 (configuration not stated) | -2.98% (inactive)
2 | C=COCCCCO | -0.374% (inactive)
3 | O=C(O)/C=C(\CC(=O)O)C(=O)O | -1.97% (inactive)
4 | CC(=O)c1ccc2ccc3ccccc3c2c1 | 4.55% (inactive)
5 | Cc1ccc(S(=O)(=O)NC(=O)NN2CC3CCCC3C2)cc1 (configuration not stated) | -0.643% (inactive)
6 | CC(C)(C)NCC(O)COc1cccc2c1CCC(=O)N2 (configuration not stated) | -0.021% (inactive)
7 | C/C(=N\O)c1ccc(OCC(=O)N2CCCCC2)cc1 | 7.07% (inactive)
8 | Cc1cc(C)c(C)c(C)c1 | -0.223% (inactive)
9 | CC1(C)C(=O)C(C)(C)C1=O | -0.668% (inactive)
10 | Cc1ccc(Br)cc1 | -0.0452% (inactive)
11 | CSC(=O)c1cccc2nnsc12 | -0.717% (inactive)
12 | CN(C)c1ccncc1 | -0.347% (inactive)
13 | C=CCN(CC=C)CC=C | -2.18% (inactive)
14 | CC(C)(O)CCCC1=CCC(C=O)CC1 (configuration not stated) | 1.03% [at 81.1 µM] (inactive)
15 | CC(=O)OC1CCC(C(C)(C)C)CC1 (configuration not stated) | -0.535% (inactive)
16 | CC/C=C\CCOC(=O)c1ccccc1 | 0.789% (inactive)
17 | O=C(O)P(=O)(O)O | -0.621% (inactive)
18 | CC[C@@]1(c2ccccc2)NC(=O)N(C)C1=O | -3% (inactive)
19 | Cc1cc(O)c(Cl)cc1C | 3.1% (inactive)
20 | C[C@@H]1CC[C@@]2(OC1)O[C@H]1C[C@H]3[C@@H]4CC[C@H]5C[C@@H](O)CC[C@]5(C)[C@H]4CC(=O)[C@]3(C)[C@H]1[C@@H]2C | 0.168% [at 5.95 µM] (inactive)
21 | NS(=O)(=O)c1cc2c(cc1C(F)(F)F)NCNS2(=O)=O | 2.64% (inactive)
22 | CCN(CC)CC | -2.65% [at 81.1 µM] (inactive)
23 | COc1ccc2cc(CCC(C)=O)ccc2c1 | -0.112% (inactive)
24 | CC(=O)OC/C=C(/C)CCC=C(C)C | -2.1% (inactive)

Test system: not listed separately
Assay: qHTS assay to identify small molecule antagonists of the peroxisome proliferator-activated receptor delta (PPARd) signaling pathway - cell viability counter screen (AID 743213); also: nearly all actives have a fitted effect of over 50% in size
Conditions: PPARd-bla HEK293H viability, CellTiter-Glo luminescence, 17 h; series mostly up to 62 µM; viability change, negative = cytotoxic: at the top concentration
How it was run: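 HEK293H cells with the PPARd UAS-bla reporter, co-treated 17 h at 37 C with compounds and L165041 (300 nM final), were lysed with CellTiter-Glo. Luminescence indicated viable cell content.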

Row | Structure (SMILES) | viability change, negative = cytotoxic
25 | CC(CN1CC(=O)NC(=O)C1)N1CC(=O)NC(=O)C1 (configuration not stated) | 0.565% (inactive)
26 | C=COCCCCO | 9.28% (inactive)
27 | O=C(O)/C=C(\CC(=O)O)C(=O)O | 19.4% (inactive)
28 | CC(=O)c1ccc2ccc3ccccc3c2c1 | 2.39% (inactive)
29 | CCC(C)SSC(C)CC (configuration not stated) | 3.01% (inactive)
30 | Cc1ccc(S(=O)(=O)NC(=O)NN2CC3CCCC3C2)cc1 (configuration not stated) | 10.1% (inactive)
31 | O=C1CC2(CCCC2)CC(=O)N1CCNCC1COc2ccccc2O1 (configuration not stated) | 22.1% (inactive)
32 | CC[N+](C)(CC)CC | 4.41% (inactive)
33 | CC(C)(C)NCC(O)COc1cccc2c1CCC(=O)N2 (configuration not stated) | -14% (inactive)
34 | c1coc(Cn2cccc2)c1 | -4.14% (inactive)
35 | Clc1cc(Cl)c(Cl)c(Cl)c1Cl | -33.1% (inactive)
36 | CC1(C)C(=O)C(C)(C)C1=O | -1.55% (inactive)
37 | Cc1ccc(Br)cc1 | 6.2% (inactive)
38 | CN(C)c1ccncc1 | 0.021% (inactive)
39 | C=CCN(CC=C)CC=C | 12.7% (inactive)
40 | CC(C)(O)CCCC1=CCC(C=O)CC1 (configuration not stated) | -18.9% [at 80.4 µM] (inactive)
41 | CC(=O)OC1CCC(C(C)(C)C)CC1 (configuration not stated) | 0.815% (inactive)
42 | CC/C=C\CCOC(=O)c1ccccc1 | 12.5% (inactive)
43 | COc1cnc(NS(=O)(=O)c2ccc(N)cc2)nc1 | 8.79% (inactive)
44 | CC[C@@]1(c2ccccc2)NC(=O)N(C)C1=O | 7.78% (inactive)
45 | C[C@@H]1CC[C@@]2(OC1)O[C@H]1C[C@H]3[C@@H]4CC[C@H]5C[C@@H](O)CC[C@]5(C)[C@H]4CC(=O)[C@]3(C)[C@H]1[C@@H]2C | 11.9% [at 6.26 µM] (inactive)
46 | NS(=O)(=O)c1cc2c(cc1C(F)(F)F)NCNS2(=O)=O | 4.51% (inactive)
47 | CC(=O)OC/C=C(/C)CCC=C(C)C | -2.76% (inactive)
48 | CCC(C)(C)C | 0.0464% [at 80.4 µM] (inactive)
49 | Cc1ccc2ccccc2n1 | -2.07% (inactive)

Molecular target: Peroxisome proliferator-activated receptor delta (Homo sapiens) (UniProt Q03181)
Assay: qHTS assay to identify small molecule antagonists of the peroxisome proliferator-activated receptor delta (PPARd) signaling pathway (AID 743215; active = well fitted inhibition curve with a large enough effect in the signal ratio in the repeat runs, not every such curve was filed as active; the % refers to the signal ratio;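 also: cells stimulated with agonist L165041 at 300 nM final during compound exposure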)
Conditions: HEK293H PPARd-UAS-bla, beta-lactamase FRET ratio, antagonist, 17 h; series mostly up to 62 µM; ratio activity, negative = inhibition: at the top concentration
How it was run: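 Fluorescence from cleaved LiveBLAzer B/G FRET substrate (2 h, room temperature) reports PPARd-driven beta-lactamase in HEK293H UAS-bla cells. Cells had been treated 17 h at 37 C with compound plus 300 nM final L165041.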

Row | Structure (SMILES) | ratio activity, negative = inhibition
50 | CC(CN1CC(=O)NC(=O)C1)N1CC(=O)NC(=O)C1 (configuration not stated) | 5.82% (inactive)
51 | C=COCCCCO | 4.97% (inactive)
52 | O=C(O)/C=C(\CC(=O)O)C(=O)O | -0.474% (inactive)
53 | Cc1ccc(S(=O)(=O)NC(=O)NN2CC3CCCC3C2)cc1 (configuration not stated) | -5.34% (inactive)
54 | CC(C)(C)NCC(O)COc1cccc2c1CCC(=O)N2 (configuration not stated) | 2.95% (inactive)
55 | C/C(=N\O)c1ccc(OCC(=O)N2CCCCC2)cc1 | -1.59% (inactive)
56 | Cc1cc(C)c(C)c(C)c1 | 1.6% (inactive)
57 | CC1(C)C(=O)C(C)(C)C1=O | 2.41% (inactive)
58 | Cc1ccc(Br)cc1 | -1.55% (inactive)
59 | CSC(=O)c1cccc2nnsc12 | -1.65% (inactive)
60 | CC(C)(O)CCCC1=CCC(C=O)CC1 (configuration not stated) | -3.76% [at 80.4 µM] (inactive)
61 | CC(=O)OC1CCC(C(C)(C)C)CC1 (configuration not stated) | -1.3% (inactive)
62 | CC/C=C\CCOC(=O)c1ccccc1 | -4.16% (inactive)
63 | CCCCCCCCCCCCCCCCN(C)C | -0.339% [at 6.26 µM] (inactive)
64 | Cc1cc(O)c(Cl)cc1C | 9.94% (inactive)
65 | NS(=O)(=O)c1cc2c(cc1C(F)(F)F)NCNS2(=O)=O | -0.159% (inactive)
66 | CCN(CC)CC | 6.27% [at 80.4 µM] (inactive)
67 | CC(=O)OC/C=C(/C)CCC=C(C)C | -1.81% (inactive)

Molecular target: Bile acid receptor (Homo sapiens) (UniProt Q96RI1)
Assay: qHTS assay to identify small molecule antagonists of the farnesoid-X-receptor (FXR) signaling pathway (AID 743217; active = well fitted inhibition curve with a large enough effect in the signal ratio in the repeat runs, not every such curve was filed as active; the % refers to the signal ratio)
Conditions: HEK293T FXR-UAS-bla, beta-lactamase ratio, CDCA-stimulated, 16 h; series mostly up to 62.6 µM; activity change, negative = inhibition: at the top concentration
How it was run: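 FRET fluorescence after 2 h room-temperature LiveBLAzer loading gives the readout. Prior step: FXR-bla HEK 293T cells, seeded and incubated 5 h, received test compounds plus 50 uM final CDCA for 16 h at 37 °C.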

Sequence of Bile acid receptor (Homo sapiens) (Q96RI1 whole entry, looked up): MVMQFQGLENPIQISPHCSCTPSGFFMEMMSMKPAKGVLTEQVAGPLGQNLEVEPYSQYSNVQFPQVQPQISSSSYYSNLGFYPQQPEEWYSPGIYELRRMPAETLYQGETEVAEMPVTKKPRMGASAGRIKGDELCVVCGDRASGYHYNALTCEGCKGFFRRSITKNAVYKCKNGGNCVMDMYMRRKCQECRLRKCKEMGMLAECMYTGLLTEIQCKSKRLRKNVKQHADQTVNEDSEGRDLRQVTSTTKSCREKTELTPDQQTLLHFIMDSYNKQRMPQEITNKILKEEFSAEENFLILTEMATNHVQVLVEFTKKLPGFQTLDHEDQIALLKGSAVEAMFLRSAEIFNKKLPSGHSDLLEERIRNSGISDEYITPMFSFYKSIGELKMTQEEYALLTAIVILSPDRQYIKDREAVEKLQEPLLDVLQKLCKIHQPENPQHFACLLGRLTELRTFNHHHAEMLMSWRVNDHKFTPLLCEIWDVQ

Row | Structure (SMILES) | activity change, negative = inhibition
68 | O=C(O)/C=C(\CC(=O)O)C(=O)O | 6.82% (inactive)
69 | CC(=O)c1ccc2ccc3ccccc3c2c1 | -2.52% (inactive)
70 | O=C1CC2(CCCC2)CC(=O)N1CCNCC1COc2ccccc2O1 (configuration not stated) | -4.36% (inactive)
71 | CC[N+](C)(CC)CC | 2.75% (inactive)
72 | c1coc(Cn2cccc2)c1 | 1.74% (inactive)
73 | CCCCCCCCS(=O)(=O)O | 1% [at 81.1 µM] (inactive)
74 | C/C(=N\O)c1ccc(OCC(=O)N2CCCCC2)cc1 | 2.12% (inactive)
75 | Cc1cc(C)c(C)c(C)c1 | 2.03% (inactive)
76 | CC1(C)C(=O)C(C)(C)C1=O | 0.51% (inactive)
77 | C=CCCCCCCCCOC(C)=O | -0.147% (inactive)
78 | CC/C=C\CCOC(=O)c1ccccc1 | -0.242% (inactive)
79 | O=C(O)P(=O)(O)O | 6.84% (inactive)
80 | CCCCCCCCCCCCCCCCN(C)C | -5.41% [at 5.95 µM] (inactive)
81 | CC[C@@]1(c2ccccc2)NC(=O)N(C)C1=O | 2.87% (inactive)
82 | Cc1cc(O)c(Cl)cc1C | -9.11% (inactive)
83 | C[C@@H]1CC[C@@]2(OC1)O[C@H]1C[C@H]3[C@@H]4CC[C@H]5C[C@@H](O)CC[C@]5(C)[C@H]4CC(=O)[C@]3(C)[C@H]1[C@@H]2C | 10.4% [at 5.95 µM] (inactive)
84 | NS(=O)(=O)c1cc2c(cc1C(F)(F)F)NCNS2(=O)=O | -16.6% (inactive)
85 | CCN(CC)CC | 2.23% [at 81.1 µM] (inactive)
86 | CCCCN1C(=O)c2ccccc2C1=O | 0.885% [at 81.1 µM] (inactive)
87 | CCC(C)(C)C | 2.93% [at 81.1 µM] (inactive)
